# According to PMC5913336, “True equilibrium measurement of transcription factor-DNA binding affinities using automated polarization microscopy”:
# Biological target: T1, Pan (Drosophila melanogaster, UniProt P91943 258-356)
# T1 sequence: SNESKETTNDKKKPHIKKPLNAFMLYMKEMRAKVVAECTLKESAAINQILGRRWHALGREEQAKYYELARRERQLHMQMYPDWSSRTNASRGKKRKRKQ
# Assay: FP; 33 mM phosphate pH 7.0, 90 mM NaCl, 0.01% Tween 20, 0.1 mM DTT, 0.5% agarose; room temperature
# Settings: tags: N-GST (pGEX-6P-1, kept); dsDNA, one strand shown
Sequence,binding signal,Kd [µM]
AGTCTTTGATCAA,2.02 Kd / Kd of best base at the position,
AGTCTTTGACAAA,4.34 Kd / Kd of best base at the position,
TGTCTTTGATAAA,1.34 Kd / Kd of best base at the position,
AGCCTTTGATAAA,2.89 Kd / Kd of best base at the position,
AGGCTTTGATAAA,4.74 Kd / Kd of best base at the position,
AGTCTTTGATGAA,1.49 Kd / Kd of best base at the position,
AATCTTTGATAAA,6.88 Kd / Kd of best base at the position,
AGTGTTTGATAAA,2.49 Kd / Kd of best base at the position,
AGACTTTGATAAA,1.18 Kd / Kd of best base at the position,
AGTCTTTGATTAA,1.63 Kd / Kd of best base at the position,
AGTCTTTGAGAAA,1.72 Kd / Kd of best base at the position,
AGTCTTTGATAAT,1.35 Kd / Kd of best base at the position,
AGTCTTTGCTAAA,2.06 Kd / Kd of best base at the position,
ACTCTTTGATAAA,1.97 Kd / Kd of best base at the position,
ATTCTTTGATAAA,1.9 Kd / Kd of best base at the position,
AGTCTTAGATAAA,10.4 Kd / Kd of best base at the position,
AGTCTTTGTTAAA,4.66 Kd / Kd of best base at the position,
AGTCTTGGATAAA,5.87 Kd / Kd of best base at the position,
AGTCATTGATAAA,7.68 Kd / Kd of best base at the position,

Sequence,binding signal,Kd [µM]
AGTCTTTCATAAA,8.7 Kd / Kd of best base at the position,
AGTCTTCGATAAA,7.5 Kd / Kd of best base at the position,
AGTCTTTGGTAAA,1.21 Kd / Kd of best base at the position,
AGTCTTTAATAAA,4.58 Kd / Kd of best base at the position,
AGTCTGTGATAAA,7.87 Kd / Kd of best base at the position,
AGTCTCTGATAAA,9.73 Kd / Kd of best base at the position,
AGTCTTTGATACA,2.07 Kd / Kd of best base at the position,
AGTCTTTGATATA,1.14 Kd / Kd of best base at the position,
CGTCTTTGATAAA,2.92 Kd / Kd of best base at the position,
AGTCTTTGAAAAA,2.52 Kd / Kd of best base at the position,
AGTCTTTTATAAA,3.15 Kd / Kd of best base at the position,
AGTATTTGATAAA,5.89 Kd / Kd of best base at the position,
AGTCGTTGATAAA,9.13 Kd / Kd of best base at the position,
GGTCTTTGATAAA,1.08 Kd / Kd of best base at the position,
AGTCTTTGATAAA,,~0.073
AGTCCTTGATAAA,5.41 Kd / Kd of best base at the position,
AGTCTTTGATAAC,4.04 Kd / Kd of best base at the position,
AGTCTATGATAAA,8.1 Kd / Kd of best base at the position,
